This passage reports Potency and outcome results from PubChem BioAssay (Tox21).

Test [1] in a line: qHTS assay to identify small molecule agonists of the sonic hedgehog signaling (Shh) pathway (AID 1259368).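 Note: NIH/3T3-derived 3T3Gli1-Luc cells carrying a stable Gli1-driven firefly luciferase reporter; series mostly up to about 92 µM; nearly all actives have a fitted effect of over 15% in size.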 An outline of the steps: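 3T3Gli1-Luc (NIH/3T3 clone, stable Gli1-Luc); 4 hr pre-incubation, then cpd in DMSO 24 hr, 37 C/5% CO2; luciferase reagent 30 min RT; luminescence.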
Test [2] is described as follows: qHTS assay to identify small molecule antagonists of the sonic hedgehog signaling (Shh) pathway (AID 1259369). Note: nearly all actives have a fitted effect of over 45% in size. The gist of the method: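 3T3Gli1-Luc, conditioned-medium-stimulated, 24hr cpd, 37C/5% CO2; Gli1-driven firefly Luc luminescence after 30min RT with luciferase reagent. Cells plated 4hr before cpd.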
Test [3] has as its target Estrogen receptor beta (Homo sapiens) (UniProt Q92731). The experiment in a line: qHTS assay to identify small molecule agonists of the estrogen receptor beta (ER-beta) signaling pathway (AID 1259377; active = well fitted activation curve with a large enough effect in the signal ratio in the repeat runs, not every such curve was filed as active; the % refers to the signal ratio). An outline of the steps:
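Read-out: beta-lactamase FRET fluorescence. Cell line: ER-beta-UAS-bla HEK293T in 2% charcoal-stripped FBS. Exposure: 16 hr at 37C. Substrate step: 2 h at room temperature.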

For test [4] the target is unchanged. Briefly: qHTS assay to identify small molecule antagonists of the estrogen receptor beta (ER-beta) signaling pathway (AID 1259378; active = well fitted inhibition curve with a large enough effect in the signal ratio in the repeat runs, not every such curve was filed as active; the % refers to the signal ratio; note: potency is the fitted concentration of half-maximal effect). The gist of the method:
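ER-beta-UAS-bla HEK293T cells in 2% charcoal-stripped FBS medium treated with compound plus 1nM final 17-beta-estradiol for 16 hr at 37C. Beta-lactamase reporter read by FRET substrate fluorescence after 2 hours at room temperature.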

The nature of test [5]: qHTS assay to identify small molecule agonists of the androgen receptor (AR) signaling pathway in the presence of an antagonist - cell viability counter screen (AID 1259379; active = well fitted curve in the direction sought with a large enough effect in the repeat runs; an effect the other way counts as inactive or inconclusive;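 note: MDA-kb2 human breast cancer cells carrying an MMTV luciferase reporter; series mostly up to about 92 µM; nearly all actives have a fitted effect of over 25% in size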). The gist of the method: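 Cells: MDA-kb2 (MMTV-luc, AR and GR elements), 3,000/well, 5 hr settle. Added: nilutamide 3.0uM final, then compounds (15 conc.). Incubation: 16 hr, 37C, no CO2. Read-out: CellTiter-Fluor, 1 hr, fluorescence.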

Test [6] is described as follows: qHTS assay to identify small molecule antagonists of the estrogen receptor beta (ER-beta) signaling pathway - cell viability counter screen (AID 1259382; active = well fitted curve in the direction sought with a large enough effect in the repeat runs; an effect the other way counts as inactive or inconclusive; note: series mostly up to about 92 µM; nearly all actives have a fitted effect of over 55% in size). The gist of the method:
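Cells: ER-beta-UAS-bla HEK293T, 2,000/well, 2% CS-FBS, 6 hr settle. Cpd + E2 (1nM final), 16 hr, 37C/5% CO2. Bla FRET substrate 2 hr RT, then CellTiter-Glo 30 min RT, luminescence.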

In test [7] the target is Estrogen receptor (Homo sapiens) (UniProt P03372). Briefly: qHTS assay to identify small molecule agonists of the estrogen receptor alpha (ER-alpha) signaling pathway in the presence of an antagonist (AID 1259383). Note: top concentration of the series differs between compounds; nearly all actives have a fitted effect of over 15% in size. The gist of the method: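 VM7Luc4E2, endog. ER-alpha + 4×ERE-luc; charcoal-stripped FBS, phenol red-free, 5 d; 24hr plating; +10.0nM ICI-182,780 (final); cpds 15 conc, 22hr, 37C/5% CO2; ONE-Glo luminescence.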

Test [8] can be described thus: qHTS assay to identify small molecule agonists or antagonists of the thyroid stimulating hormone receptor (TSHR) signaling pathway - wild type cell line counter screen (AID 1259384). An outline of the steps: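 Wild-type Hek293 cells, 800/well, 18 h at 37C, then compound with Ro20-1724 for 30 min RT. cAMP by HTRF (cAMP-d2/anti-cAMP cryptate), 1 h RT, fluorescence read. 15 concentrations, triplicates.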

The target in test [9] is Thyrotropin receptor (Homo sapiens) (UniProt P16473). Briefly: qHTS assay to identify small molecule antagonists of the thyroid stimulating hormone receptor (TSHR) signaling pathway (AID 1259385). Note: nearly all actives have a fitted effect of over 20% in size. The gist of the method:
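TSHR-HEK293 cells (800/well) plated 18 h, then compounds with Ro20-1724 and TSH at 1.5 ng/mL final, 30 min at room temperature. cAMP quantified by HTRF (cAMP-d2/anti-cAMP-cryptate, 1 h); 15 concentrations in triplicate.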

Test [10] in a line: qHTS assay to identify small molecule agonists of the estrogen receptor alpha (ER-alpha) signaling pathway in the presence of an antagonist - cell viability counter screen (AID 1259386; active = well fitted curve in the direction sought with a large enough effect in the repeat runs; an effect the other way counts as inactive or inconclusive;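 note: series mostly up to about 92 µM; cells exposed to compounds for 22 h at 37 °C before the viability read; nearly all actives have a fitted effect of over 30% in size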). An outline of the steps:
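VM7Luc4E2, stripped-serum pre-culture 5 d; 24hr plating; +ICI-182,780 10.0nM final; cpds 15 conc, 22hr, 37C/5% CO2; CellTiter-Fluor added at 21hr, fluorescence 1hr later.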

Test [11] concerns the target Progesterone receptor (Homo sapiens) (UniProt P06401). Briefly: qHTS assay to identify small molecule agonists of the progesterone receptor (PR) signaling pathway (AID 1346784). Note: nearly all actives have a fitted effect of over 30% in size. An outline of the steps: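 Compounds were tested for PR agonism in HEK 293T cells bearing a beta-lactamase gene under UAS control. Treatment lasted 16 hr at 37C; signal came from fluorescence of a FRET substrate.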

The target is the same in test [12]. Briefly: qHTS assay to identify small molecule antagonists of the progesterone receptor (PR) signaling pathway (AID 1346795; active = well fitted inhibition curve with a large enough effect in the signal ratio in the repeat runs, not every such curve was filed as active; the % refers to the signal ratio; note: potency is the fitted concentration of half-maximal effect). An outline of the steps:
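In HEK293T cells bearing the PR-UAS-bla reporter, compound effects on promegestone-driven (1 nM) beta-lactamase expression are assessed after 16 hr using a fluorescent FRET substrate incubated 2 hr at room temperature.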

Test [13] is described as follows: qHTS assay to identify small molecule antagonists of the progesterone receptor (PR) signaling pathway - cell viability counter screen (AID 1346798; active = well fitted curve in the direction sought with a large enough effect in the repeat runs; an effect the other way counts as inactive or inconclusive; note: nearly all actives have a fitted effect of over 50% in size; note: potency is the fitted concentration of half-maximal effect). The gist of the method:
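Following a 4 hr attachment, PR-UAS-bla HEK293T cells in charcoal-stripped FBS medium were exposed to compounds with R5020 for 16 hr; CellTiter-Glo was added and luminescence read after 30 min at room temperature.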

Test [14] in a line: qHTS assay to identify small molecule agonists of the progesterone receptor (PR) signaling pathway - cell viability counter screen (AID 1346799). Note: nearly all actives have a fitted effect of over 45% in size. The gist of the method:
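Here, 3,000 PR-UAS-bla HEK293T cells per well were treated with compounds for 16 hr after a 6 hr preincubation at 37C and 5% CO2; cell viability is the CellTiter-Glo luminescence signal.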

Test [15] is described as follows: qHTS assay to identify small molecule antagonists of the TGF-beta/Smad signaling pathway - cell viability counter screen (AID 1346824; active = well fitted curve in the direction sought with a large enough effect in the repeat runs; an effect the other way counts as inactive or inconclusive; note: nearly all actives have a fitted effect of over 50% in size). An outline of the steps:
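SBE-bla HEK 293T cells, incubated overnight, then compound plus 0.25 ng/mL TGF-beta1 (stock added) for 5 hr at 37 C. Viability was read in the same wells by CellTiter-Glo luminescence after 30 min at room temperature.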

Test [16] in a line: qHTS assay to identify small molecule agonists of the TGF-beta/Smad signaling pathway - cell viability counter screen (AID 1346829; active = well fitted curve in the direction sought with a large enough effect in the repeat runs; an effect the other way counts as inactive or inconclusive; note: top concentration of the series differs between compounds; nearly all actives have a fitted effect of over 45% in size). The gist of the method:
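Same-well cytotoxicity: CellTiter-Glo added after the 2 hr room-temperature beta-lactamase substrate step, luminescence measured 30 min later; cells had 5 hr of compound at 37 C.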

Test [17] can be described thus: qHTS assay to identify small molecule agonists of the TGF-beta/Smad signaling pathway (AID 1346859; active = well fitted activation curve with a large enough effect in the signal ratio in the repeat runs, not every such curve was filed as active; the % refers to the signal ratio; note: series mostly up to about 77 µM). The gist of the method:
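Each well held 4,000 SBE-bla HEK 293T cells incubated overnight before compound addition; 5 hr later the cleavable FRET substrate went on for 2 hr at room temperature, and fluorescence was read at two emissions.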

The target in test [18] is Thyrotropin-releasing hormone receptor (Homo sapiens) (UniProt P34981). Briefly: qHTS assay to identify small molecule antagonists of the thyrotropin-releasing hormone receptor (TRHR) signaling pathway (AID 1346877; active = well fitted inhibition curve with a large enough effect in the repeat runs, not every such curve was filed as active; note: series mostly up to about 51 µM). The gist of the method:
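Intracellular calcium fluorescence, read kinetically every second over 3 min, reports TRH-evoked signalling in HEK293 cells carrying TRHR. Test compounds were added 5 min ahead of a 1 nM TRH challenge.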

Test [19] deals with Androgen receptor (Homo sapiens) (UniProt P10275). Briefly: qHTS assay to identify small molecule agonists of the androgen receptor (AR) signaling pathway in the presence of an antagonist (AID 1259381). Note: nearly all actives have a fitted effect of over 15% in size. The gist of the method: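 MDA-kb2 cells, 3,000/well, rested 5hr at 37C/0% CO2 → nilutamide 3.0uM final or buffer → compounds, 15 conc. → 16hr at 37C → ONE-Glo, 30min RT → luminescence.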

A short description of test [20]: qHTS assay to identify small molecule agonists of the estrogen receptor beta (ER-beta) signaling pathway - cell viability counter screen (AID 1259380; active = well fitted curve in the direction sought with a large enough effect in the repeat runs; an effect the other way counts as inactive or inconclusive; note: nearly all actives have a fitted effect of over 30% in size). The gist of the method: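 HEK293T ER-beta-UAS-bla; 2% CS-FBS; 6 hr pre-plate, 16 hr cpd at 37C/5% CO2; LiveBLAzer read first, then CellTiter-Glo 30 min RT, luminescence.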

Structures are written as SMILES. Values without a mark were called inactive. Inconclusive results are not listed. Activity calls are given as the source filed them. Unless noted, calls come from the whole dose curve.

Sequence of Progesterone receptor (Homo sapiens) (P06401 whole entry, looked up): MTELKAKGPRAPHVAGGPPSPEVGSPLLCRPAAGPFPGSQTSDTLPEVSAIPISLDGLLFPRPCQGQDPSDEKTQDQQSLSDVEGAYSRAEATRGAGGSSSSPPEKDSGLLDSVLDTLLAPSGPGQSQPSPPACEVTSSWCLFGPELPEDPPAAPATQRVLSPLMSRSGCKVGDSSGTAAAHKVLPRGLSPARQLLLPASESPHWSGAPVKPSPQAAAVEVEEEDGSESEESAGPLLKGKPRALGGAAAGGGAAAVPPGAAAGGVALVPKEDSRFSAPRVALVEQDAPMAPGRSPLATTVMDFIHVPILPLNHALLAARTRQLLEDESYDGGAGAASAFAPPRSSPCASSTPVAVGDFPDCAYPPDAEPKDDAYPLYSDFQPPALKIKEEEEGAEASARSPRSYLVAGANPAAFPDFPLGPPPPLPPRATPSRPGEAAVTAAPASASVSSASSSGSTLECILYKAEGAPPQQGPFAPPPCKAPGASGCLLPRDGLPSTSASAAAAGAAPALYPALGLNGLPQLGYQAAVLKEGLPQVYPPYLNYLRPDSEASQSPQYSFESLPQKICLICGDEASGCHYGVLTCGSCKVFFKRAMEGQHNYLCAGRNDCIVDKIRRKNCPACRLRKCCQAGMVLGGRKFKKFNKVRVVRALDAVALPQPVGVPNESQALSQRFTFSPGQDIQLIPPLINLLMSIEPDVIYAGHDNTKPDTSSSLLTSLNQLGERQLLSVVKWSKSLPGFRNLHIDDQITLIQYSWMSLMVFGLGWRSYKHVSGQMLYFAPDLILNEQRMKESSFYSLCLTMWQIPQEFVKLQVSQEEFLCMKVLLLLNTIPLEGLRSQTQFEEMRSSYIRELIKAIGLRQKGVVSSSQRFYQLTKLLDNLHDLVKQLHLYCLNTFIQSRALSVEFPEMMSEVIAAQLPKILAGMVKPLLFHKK
Sequence of Estrogen receptor (Homo sapiens) (P03372 whole entry, looked up): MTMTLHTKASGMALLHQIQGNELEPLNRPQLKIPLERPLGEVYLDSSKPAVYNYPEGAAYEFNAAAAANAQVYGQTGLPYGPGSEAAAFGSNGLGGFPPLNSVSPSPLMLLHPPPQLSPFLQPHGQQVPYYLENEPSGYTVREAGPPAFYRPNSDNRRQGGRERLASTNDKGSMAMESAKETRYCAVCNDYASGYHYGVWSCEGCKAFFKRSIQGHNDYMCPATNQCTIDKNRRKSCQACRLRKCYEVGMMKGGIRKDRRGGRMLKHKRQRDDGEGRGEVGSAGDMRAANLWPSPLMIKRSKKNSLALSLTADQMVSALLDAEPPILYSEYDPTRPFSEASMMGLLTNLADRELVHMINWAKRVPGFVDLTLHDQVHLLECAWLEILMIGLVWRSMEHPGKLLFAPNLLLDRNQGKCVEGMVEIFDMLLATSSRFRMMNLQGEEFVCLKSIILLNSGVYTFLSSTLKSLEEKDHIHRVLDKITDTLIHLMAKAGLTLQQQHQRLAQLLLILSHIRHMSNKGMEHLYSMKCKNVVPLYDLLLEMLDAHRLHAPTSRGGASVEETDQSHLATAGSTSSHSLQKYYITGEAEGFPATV
Sequence of Thyrotropin-releasing hormone receptor (Homo sapiens) (P34981 whole entry, looked up): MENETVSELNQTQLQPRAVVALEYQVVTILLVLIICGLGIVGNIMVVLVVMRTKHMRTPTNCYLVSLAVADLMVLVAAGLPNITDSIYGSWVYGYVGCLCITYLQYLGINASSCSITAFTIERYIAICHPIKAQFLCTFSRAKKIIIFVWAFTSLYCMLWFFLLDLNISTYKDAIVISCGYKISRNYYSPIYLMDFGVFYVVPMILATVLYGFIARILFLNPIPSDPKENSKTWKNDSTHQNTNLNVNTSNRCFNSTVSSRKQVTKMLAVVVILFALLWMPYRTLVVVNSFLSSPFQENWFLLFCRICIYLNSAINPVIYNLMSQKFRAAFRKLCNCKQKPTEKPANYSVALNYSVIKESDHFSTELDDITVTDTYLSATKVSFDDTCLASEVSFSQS
Sequence of Thyrotropin receptor (Homo sapiens) (P16473 whole entry, looked up): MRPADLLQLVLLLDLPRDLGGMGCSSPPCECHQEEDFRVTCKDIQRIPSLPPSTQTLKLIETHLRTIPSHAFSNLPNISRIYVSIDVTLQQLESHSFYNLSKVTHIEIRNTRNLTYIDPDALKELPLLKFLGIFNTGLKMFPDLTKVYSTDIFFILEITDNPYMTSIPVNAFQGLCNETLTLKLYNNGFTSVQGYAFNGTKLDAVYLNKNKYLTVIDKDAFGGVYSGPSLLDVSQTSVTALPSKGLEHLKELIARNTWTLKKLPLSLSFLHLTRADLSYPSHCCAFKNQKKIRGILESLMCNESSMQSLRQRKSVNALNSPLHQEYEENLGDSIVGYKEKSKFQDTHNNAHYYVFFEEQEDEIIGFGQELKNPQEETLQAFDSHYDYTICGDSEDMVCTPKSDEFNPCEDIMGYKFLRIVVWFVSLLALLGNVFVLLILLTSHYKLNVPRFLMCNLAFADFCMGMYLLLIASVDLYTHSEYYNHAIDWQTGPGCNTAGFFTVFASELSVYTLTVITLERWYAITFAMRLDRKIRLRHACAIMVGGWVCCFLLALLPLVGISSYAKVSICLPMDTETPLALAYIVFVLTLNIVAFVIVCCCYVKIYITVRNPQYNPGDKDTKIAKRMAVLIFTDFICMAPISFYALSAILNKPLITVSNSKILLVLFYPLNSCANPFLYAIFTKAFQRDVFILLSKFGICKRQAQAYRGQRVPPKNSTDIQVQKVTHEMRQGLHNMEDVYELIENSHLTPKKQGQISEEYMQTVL
Sequence of Estrogen receptor beta (Homo sapiens) (Q92731 whole entry, looked up): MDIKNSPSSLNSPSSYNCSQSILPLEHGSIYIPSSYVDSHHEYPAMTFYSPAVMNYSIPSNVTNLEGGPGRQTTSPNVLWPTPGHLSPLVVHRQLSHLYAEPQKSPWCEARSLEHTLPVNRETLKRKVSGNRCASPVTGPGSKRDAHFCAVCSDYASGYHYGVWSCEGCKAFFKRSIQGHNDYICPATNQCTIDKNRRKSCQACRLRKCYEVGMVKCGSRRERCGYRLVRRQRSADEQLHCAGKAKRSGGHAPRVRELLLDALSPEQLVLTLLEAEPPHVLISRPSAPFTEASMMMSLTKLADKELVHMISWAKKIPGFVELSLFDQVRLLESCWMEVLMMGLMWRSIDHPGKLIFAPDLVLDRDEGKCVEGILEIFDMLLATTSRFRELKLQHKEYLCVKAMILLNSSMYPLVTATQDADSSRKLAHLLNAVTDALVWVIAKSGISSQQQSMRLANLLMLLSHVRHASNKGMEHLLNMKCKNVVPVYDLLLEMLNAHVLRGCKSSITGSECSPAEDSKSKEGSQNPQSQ
Sequence of Androgen receptor (Homo sapiens) (P10275 whole entry, looked up): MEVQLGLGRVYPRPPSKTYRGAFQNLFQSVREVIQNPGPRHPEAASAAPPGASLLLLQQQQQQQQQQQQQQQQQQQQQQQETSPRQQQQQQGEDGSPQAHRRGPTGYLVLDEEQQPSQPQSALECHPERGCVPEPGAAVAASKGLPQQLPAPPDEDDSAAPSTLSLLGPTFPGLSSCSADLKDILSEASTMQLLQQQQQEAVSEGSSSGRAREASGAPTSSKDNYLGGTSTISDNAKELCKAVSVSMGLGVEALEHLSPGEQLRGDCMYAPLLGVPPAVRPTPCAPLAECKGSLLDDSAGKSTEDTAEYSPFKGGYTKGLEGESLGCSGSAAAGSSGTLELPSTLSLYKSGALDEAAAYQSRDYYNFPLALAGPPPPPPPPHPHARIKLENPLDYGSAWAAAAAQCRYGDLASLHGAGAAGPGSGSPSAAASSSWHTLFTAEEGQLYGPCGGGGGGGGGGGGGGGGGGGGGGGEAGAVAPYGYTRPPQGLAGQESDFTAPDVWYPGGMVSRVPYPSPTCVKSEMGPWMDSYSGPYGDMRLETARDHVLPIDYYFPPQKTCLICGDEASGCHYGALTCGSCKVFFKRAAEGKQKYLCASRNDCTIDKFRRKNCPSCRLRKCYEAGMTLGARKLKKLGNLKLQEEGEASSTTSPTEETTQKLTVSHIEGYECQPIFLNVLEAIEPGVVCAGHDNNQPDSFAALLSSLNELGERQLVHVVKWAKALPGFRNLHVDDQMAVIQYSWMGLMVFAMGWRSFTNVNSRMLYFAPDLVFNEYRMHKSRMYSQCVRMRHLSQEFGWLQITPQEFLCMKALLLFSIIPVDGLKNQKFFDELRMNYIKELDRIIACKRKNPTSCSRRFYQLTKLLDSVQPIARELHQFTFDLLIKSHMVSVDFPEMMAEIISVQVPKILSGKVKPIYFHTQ

In the case of `CC(C)(C)C(O)/C=C/c1ccc2c(c1)OCO2` (stereo not given), the Potency result in [1], in test [2], in test [3], in [4], in test [5] and in test [6] was “inactive” in each case. In addition, the Potency entry in [7], in test [8], in test [9], in test [10], in [11] and in [13] was “inactive” each time. For the same molecule, the Potency entry in test [14], in test [16] and in test [17] was “inactive” in each case. Also, the Potency in test [12] was 23.7 µM (active). Also, the outcome in [15] and in test [18] was inactive.

With `Cc1cn([C@H]2C[C@H](F)[C@@H](CO)O2)c(=O)[nH]c1=O`, the Potency result in test [1], in [2], in test [3], in [4], in test [5] and in [19] was “inactive” each time. Besides, the Potency result in test [6], in [7], in [8], in test [9], in [10] and in test [11] was “inactive” in each case. The Potency result in test [12], in test [13], in test [16] and in test [17] was “inactive” each time. For the same molecule, the outcome in test [15] was inactive.

In the case of `CCN(CC)CC(=O)Nc1c(C)cccc1C(=O)OC`, the Potency entry in test [1], in test [2], in test [3], in test [4], in test [20] and in test [6] was “inactive” throughout. Also, the Potency result in test [7], in test [8], in test [9], in test [10], in test [11] and in test [12] was “inactive” in each case. Also, the Potency result in test [13], in test [14], in test [16] and in test [17] was “inactive” in each case. The outcome in test [15] was inactive.

On to `COc1ccc(N)c([N+](=O)[O-])c1`, for which the Potency entry in test [1], in test [2], in test [3], in [4], in test [20] and in [6] was “inactive” throughout. The Potency entry in [8], in [9], in [11], in [12], in test [13] and in [16] was “inactive” each time. Besides, the Potency entry in [17] was “inactive”. Further, the molecule was classed as inactive in test [15] and in test [18].

`Cc1cc(CCC(=O)OCCOCCOCCOC(=O)CCc2cc(C)c(O)c(C(C)(C)C)c2)cc(C(C)(C)C)c1O`: the Potency result in test [1], in test [2], in test [3], in [4], in test [5] and in test [20] was “inactive” each time. For the same molecule, the Potency result in test [8], in test [10], in test [11], in test [12], in test [13] and in test [14] was “inactive” throughout. For the same molecule, the Potency result in [16] and in test [17] was “inactive” each time. Also, the molecule was called inactive in [18].

Turning to `COC1CCC=CO1` (stereo not given), the Potency result in [1], in test [2], in test [3], in test [4], in test [6] and in [7] was “inactive” in each case. Moreover, the Potency result in test [8], in [9], in test [10], in [11], in test [12] and in [13] was “inactive” throughout. In addition, the Potency result in test [14], in [16] and in test [17] was “inactive” each time. For the same molecule, the molecule was called inactive in test [15].

For the molecule `COc1ccc(-c2cc(=S)ss2)cc1`, the Potency entry in [1], in [2], in test [3], in test [20], in [6] and in test [8] was “inactive” throughout. For the same molecule, the Potency result in [16] and in test [17] was “inactive” each time. For the same molecule, the Potency in test [4] was 13.3 µM (active); in test [13], 15 µM (active). For the same molecule, the outcome in test [15] and in test [18] was inactive.
